Hit rate of the full screen: of about 2,300 compounds, about 1,400 (61%) were called active. Inconclusive results (about 29%) are left out. So high a share suggests a set chosen from earlier hits. This is one part of the list. Values without a mark were called inactive. Calls follow the shape of the dose curve; as a rule, active = well fitted inhibition curve with a large enough effect; inconclusive = small, poorly fitted or top-dose-only effect, or effect the other way; inactive = no such curve, though single readings can be large or run the other way.
Test: Confirmation screen for delayed death inhibitors of the malarial parasite plastid, 96 hour incubation; also: nearly all actives have a fitted effect of over 60% in size
Conditions: P. falciparum luciferase growth in erythrocytes; series mostly up to 28.7 µM; activity change, negative = inhibition: at the top concentration
Summary of the method: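 Two-generation (96 h, 37 C) exposure of P. falciparum carrying an integrated firefly luciferase reporter in erythrocytes, 0.1% parasitemia and 2% hematocrit final, Albumax-supplemented RPMI. Luminescence decrease measures growth inhibition.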
% is scaled to controls: 0 for no effect and ±100 for the full control effect; potency is read from the fitted curve at half-maximal effect.

| SMILES | Potency | activity change, negative = inhibition [%] |
| --- | --- | --- |
| Cc1nn(Cc2c(Cl)cccc2Cl)c(C)c1NC(=O)c1cc(C(C)C)on1 | – | -90.2 |
| CCCCNC(=O)c1onc(CSc2cc(C)ccc2C)c1C(=O)O | – | -0.286 |
| CC1CCN(C(=O)Cn2cc(C(=O)c3ccco3)c3ccccc32)CC1 | 14.1 µM (active) | – |
| O=[N+]([O-])/C=C\c1ccc(N2CCCC2)c(F)c1 | – | -25.7 |
| Cn1c(CCN2CCCCC2)nc2cc(NS(=O)(=O)c3ccc(F)cc3)ccc21 | 12.6 µM (active) | – |
| CCC(=O)Nc1ccc2c(c1)ncn2-c1ccccc1OC | 11.2 µM (active) | – |
| O=C(NCc1cccnc1)c1ccc(Cl)c(S(=O)(=O)N2CCOCC2)c1 | 11.2 µM (active) | – |
| COc1ccc(Cn2c(O)c(C=Nc3ccc(O)cc3)c3ccccc3c2=O)cc1 | 7.94 µM (active) | – |
| COc1ccc2c(c1OC)C(=O)OC2Nc1nc(-c2ccccc2)cs1 (stereo unspecified) | – | -104 |
| CCCOc1ccc(/C=C/C(=O)NC2CCCCC2)cc1OC | 15.8 µM (active) | – |
| C[n+]1ccn(CC(=O)c2ccc(Cl)cc2)c1 | 14.1 µM (active) | – |
| COc1ccc(OC)c(CCNC(=O)CCn2nc(C)c3c(C)n(-c4ccccc4)nc3c2=O)c1 | 5.62 µM (active) | – |
| CCOC(=O)C1CCN(C(=O)C(=O)Nc2ccc3nc4n(c(=O)c3c2)CCCCC4)CC1 | 7.08 µM (active) | – |
| CC1CCC(NC(=O)CN(C)S(=O)(=O)c2ccc3c(c2)c(=O)n(C)c(=O)n3C)CC1 (stereo unspecified) | 3.98 µM (active) | – |
| CC(=O)O[C@@]12CO[C@@H]1C[C@H](O)[C@@]1(C)C(=O)[C@H](O)C3=C(C)[C@@H](OC(=O)C(O)[C@@H](NC(=O)OC(C)(C)C)c4ccccc4)C[C@@](O)([C@@H](OC(=O)c4ccccc4)[C@H]21)C3(C)C (stereo partly specified) | 0.141 µM (active) | – |
| OC1(c2cccs2)CN(c2ccc(Br)cc2)C2=[N+]1CCCS2 (stereo unspecified) | 8.91 µM (active) | – |
| O=C(O)c1nn(CCSc2ccccc2F)c(=O)c2ccccc12 | – | 15.7 |
| COc1ccc(Nc2nnc(-c3ccccc3)c3ccccc23)cc1C(=O)N1CCCCC1 | 2.82 µM (active) | – |
| CCCc1cc(=O)n2nc(N3CCC(C(=O)NCc4ccc(C)o4)CC3)sc2n1 | 8.91 µM (active) | – |
| Cc1cc(/C=C2/SC(=O)NC2=O)c(C)n1-c1ccc(N2CCOCC2)cc1 | 12.6 µM (active) | – |
| CSc1ccccc1OCc1cc(C(=O)NCCn2ccnc2C)no1 | – | -21 |
| Cc1cccc(C(=O)Nc2ccccc2SCC2CSc3nc4ccccc4c(=O)n32)c1 (stereo unspecified) | 3.98 µM (active) | – |
| COc1ccc(-c2cc(C(=O)N/N=C/c3ccc4c(c3)OCO4)c3ccccc3n2)c(OC)c1 | 11.2 µM (active) | – |
| CCOC(=O)C1CCN(C(=O)CCc2nnc3ccc(NCc4ccco4)nn23)CC1 | 5.01 µM (active) | – |

| SMILES | Potency | activity change, negative = inhibition [%] |
| --- | --- | --- |
| COC(=O)c1ccc(CNCC(=O)Nc2ccc(C(=O)OC)cc2)cc1 | – | -15.1 |
| Cc1cc(C(C)(C)C)cc(C)c1CCNC(=O)c1c(C)noc1C | 10 µM (active) | – |
| O=c1oc2ccccc2c(O)c1CN1CCCCC1 | – | 0.904 |
| N#Cc1ccccc1S(=O)(=O)N1CCC(C(=O)NCc2ccccc2CN2CCCC2)CC1 | 14.1 µM (active) | – |
| CSc1ccccc1NC(=O)CN1CCN(S(=O)(=O)c2ccccc2[N+](=O)[O-])CC1 | 12.6 µM (active) | – |
| O=C(Nc1ccc(F)cc1)c1ccc(CN2CCc3ccccc3C2)cc1 | 12.6 µM (active) | – |
| O=C(CSc1nc2ccccc2n1-c1ccccc1)Nc1ncc(Cl)cc1Cl | 10 µM (active) | – |
| COc1ccc(Nc2cc(Cl)ccc2C(=O)O)cn1 | – | -63.4 |
| CCN(CCN1CCCC1)C(=O)c1cc(COc2ccccc2SC)on1 | 12.6 µM (active) | – |
| Clc1ccc2nnnc(-c3ccccc3)c2c1 | 3.55 µM (active) | – |
| COc1ccccc1N1CCN(CCCCN2C(=O)C3CCCCN3C2=O)CC1 (stereo unspecified) | 12.6 µM (active) | – |
| CN(C)c1ccc(CNc2ncnc3sccc23)cc1 | – | -14.9 |
| COc1ccc(/C=N/NC(=O)c2cc(-c3ccccc3)nc3ccccc23)cc1O | – | -16.7 |
| COc1ccccc1N1CCN(C(=O)c2noc(C(C)C)c2[N+](=O)[O-])CC1 | 8.91 µM (active) | – |
| COc1ccc2c(ccc[n+]2CC(=O)c2ccccc2)c1 | 14.1 µM (active) | – |
| Cc1ccc(/C=C/C(=O)NC(C)c2ccccc2)cc1 (stereo unspecified) | 11.2 µM (active) | – |
| O=C(c1ccc(Br)o1)N1CCN(c2ccc3nnc(-c4ccccc4)n3n2)CC1 | 7.94 µM (active) | – |
| Cc1ccc(C(=O)C[n+]2ccccc2C)cc1[N+](=O)[O-] | 11.2 µM (active) | – |
| Brc1ccc2[nH]c3c(c2c1)CCC3 | – | 5.44 |
| O=C(CCl)Nc1cn(-c2ccccc2)nc1-c1ccccc1 | 11.2 µM (active) | – |
| O=C1c2ccccc2-n2c1nc1ccccc1c2=O | 0.501 µM (active) | – |
| Cc1cc(C)nc(SCC(=O)c2ccc(C)c(C)c2)n1 | 12.6 µM (active) | – |
| O=[N+]([O-])c1ccc(C(O)C[n+]2ccccc2)cc1 (stereo unspecified) | 10 µM (active) | – |
| CC(C)c1ccc2[nH]c(O)c(N=NC(=O)c3ccc(CSc4nncn4C)cc3)c2c1 | 2.24 µM (active) | – |

| SMILES | Potency | activity change, negative = inhibition [%] |
| --- | --- | --- |
| COc1cc(-c2ccc(Nc3ccccc3C(=O)O)c(OC)c2)ccc1Nc1ccccc1C(=O)O | 10 µM (active) | – |
| COC(=O)[C@]1(CC(C)C)N[C@H](c2ccc(-c3ccc(F)cc3)c(OC)c2)[C@@H]2C(=O)N(C)C(=O)[C@@H]21 | 2 µM (active) | – |
| CCC(=O)N1CCc2cc(Br)cc(S(=O)(=O)NCc3ccco3)c21 | 12.6 µM (active) | – |
| O=C(Nc1ccncc1)c1ccc(Cl)c(S(=O)(=O)N2CCCC2)c1 | 8.91 µM (active) | – |
| Cc1cc(=O)n2nc(N3CCC(C(=O)NCCc4ccc(Cl)cc4)CC3)sc2n1 | 10 µM (active) | – |
| O=C(N/N=C/c1cccn1-c1ccc([N+](=O)[O-])cc1)c1cccnc1 | 11.2 µM (active) | – |
| COc1ccc(C)cc1NC(=O)C1CCN(S(=O)(=O)c2ccc3c(c2)NC(=O)CO3)CC1 | 7.94 µM (active) | – |
| Cc1ccc(C(=O)NCCn2ccc3ccccc32)cc1[N+](=O)[O-] | – | -13.4 |
| CCOC(=O)c1c(S(=O)(=O)NCC(=O)N2CCN(c3ccccc3OC)CC2)c(C)n(C)c1C | 12.6 µM (active) | – |
| O=[N+]([O-])c1ccc(-c2c(-c3ccccc3)ncc3ccc(F)cc23)cc1 | 12.6 µM (active) | – |
| Cc1cccc[n+]1CC(=O)c1ccc(NC(=O)c2ccccc2)cc1 | 5.01 µM (active) | – |
| OC(CN1C2=NCCN2c2ccccc21)c1ccc2c(c1)OCO2 (stereo unspecified) | 2.51 µM (active) | – |
| CCOc1cc(/C=C/c2cc(C(F)(F)F)[nH]c(=O)n2)ccc1O | 14.1 µM (active) | – |
| O=C(CCCN1C(=O)/C(=C\c2cccs2)SC1=S)Nc1ccc(O)cc1 | 3.98 µM (active) | – |
| COc1ccc(C2c3[nH]c4ccccc4c3CCN2Cc2ccoc2)c(F)c1 (stereo unspecified) | 12.6 µM (active) | – |
| O=C(c1ccsc1)N1CCCC(N2CCN(c3cccc(C(F)(F)F)c3)CC2)C1 (stereo unspecified) | 12.6 µM (active) | – |
| O=C(O)CCNS(=O)(=O)c1cccc(Br)c1 | – | 4.86 |
| CCOC(=O)c1c(C)c(-c2ccccc2)n(CC(=O)NCCCN(CC)CC)c1C | 11.2 µM (active) | – |
| CCC(=O)Nc1ccc(C(=O)Cn2ncc(Cl)c(Cl)c2=O)cc1 | 15.8 µM (active) | – |
| O=C(COC(=O)C1C2CC3OC(=O)C1C3C2)Nc1ccccc1 (stereo unspecified) | – | -15.9 |
| COc1ccc(Cl)cc1NC(=O)C(=O)NCc1ccncc1 | – | -9.49 |
| Cc1cc(C(=O)N2CCCC(N3CCN(c4cccc(C(F)(F)F)c4)CC3)C2)c(C)o1 (stereo unspecified) | 10 µM (active) | – |
| COc1cc2c(cc1OC)CN(C(=O)COc1ccccc1[N+](=O)[O-])CC2 | 14.1 µM (active) | – |
| Cc1nn(-c2ccccc2)c(C)c1/C=N/n1c(-c2ccccc2Br)n[nH]c1=S | 11.2 µM (active) | – |

| SMILES | Potency | activity change, negative = inhibition [%] |
| --- | --- | --- |
| CN1/C(=C\C(=O)CSc2cccc[n+]2[O-])C(C)(C)c2ccccc21 | 15.8 µM (active) | – |
| COc1cc(C(C)=O)ccc1OCC(O)CN1CCN(c2cc(C)cc(C)c2)CC1 (stereo unspecified) | 14.1 µM (active) | – |
| CCN(CC)S(=O)(=O)c1ccc(C2=NOC3(C2)N(C)c2ccccc2C3(C)C)cc1 (stereo unspecified) | 12.6 µM (active) | – |
| O=C(c1ccccc1)N1CCCC(c2ccc(Cl)cc2)=N1 | 12.6 µM (active) | – |
| COc1ccccc1NC(=S)NCc1cccs1 | – | -10.1 |
| Cc1cc(C)cc(NC(=O)c2ccc(CN3CCc4ccccc4C3)cc2)c1 | 11.2 µM (active) | – |
| Cc1ccc(-n2nnnc2SCC(=O)Nc2ccccc2-c2ccccc2)cc1C | – | -17 |
| CSC1=NC(C)(C)C=C(/C=C/c2ccc(Cl)cc2Cl)N1 | 1.78 µM (active) | – |
| CSc1ncccc1C(=O)NC1CC(C)(C)Cc2c1cnn2-c1ccccc1C (stereo unspecified) | 11.2 µM (active) | – |
| O=C(Nc1ccccc1N1CCOCC1)c1ccc(F)c(S(=O)(=O)N2CCOCC2)c1 | 8.91 µM (active) | – |
| CCOc1ccccc1CNC(=O)CN1C(=O)CSc2ccc(S(=O)(=O)N3CCOCC3)cc21 | 8.91 µM (active) | – |
| O=C1C(Cl)=C(NC2CCCCC2)C(=O)N1c1ccc(Cl)cc1 | 12.6 µM (active) | – |
| O=C(NC1CCCCC1)C1CCN(c2nnnn2-c2ccccc2)CC1 | 14.1 µM (active) | – |
| CCOC(=O)CCC(=O)Nc1ncnc2c1C(c1ccccc1)c1c(ccc3ccccc13)O2 (stereo unspecified) | 7.94 µM (active) | – |
| O=C(OCC(=O)N1CCN(c2ccccc2)CC1)c1cc(Cl)ccc1[N+](=O)[O-] | – | -16.5 |
| Cc1oc2c(c1C(=O)N1CCOCC1)C(=O)c1ccccc1C2=O | 1.58 µM (active) | – |
| CN(C)S(=O)(=O)c1cccc(NC(=S)N/N=C/c2cc(Br)ccc2O)c1 | 3.98 µM (active) | – |
| Cc1cccc(Cn2nc(C(C)(C)C)cc2C(=O)Nc2ccc(F)cc2)c1 | 3.55 µM (active) | – |
| Cc1ccc(-c2nn(-c3ccccc3)cc2CC(=S)N2CCOCC2)cc1 | 12.6 µM (active) | – |
| C/C(=N\NC(=S)NCC(C)(C)C)c1cc(F)cc(F)c1O | 11.2 µM (active) | – |
| Cc1cc(OCC(=O)N[C@@H](CSCc2ccccc2)C(=O)O)c2c(C)c(C)c(=O)oc2c1 | 14.1 µM (active) | – |
| O=C(CCN1C(=O)c2ccccc2C1=O)C1=NN[C@@H]2C(=O)N(c3ccc(F)cc3)C(=O)[C@H]12 | – | 22.9 |
| O=C(O)C1CC=CCC1C(=O)Nc1ccc(S(=O)(=O)N2CCCc3ccccc32)cc1 (stereo unspecified) | – | -19.2 |
| O=C(NC(Cc1ccccc1)c1nc2ccccc2[nH]1)C1CC(=O)N(c2ccc3c(c2)OCCO3)C1 (stereo unspecified) | 14.1 µM (active) | – |
